Where “and” joins values, the source holds several entries; their conditions need not be identical. Identical values can stand only once. About 83,000 compounds went through this panel and 20% of them were active in at least one assay; those are over-represented in the sample as a whole.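 Values shown are percent growth following 48 h exposure of cells in 96-well plates to a single concentration of compound; below 10 was considered active.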 Values without a mark were called inactive. Calls of active or inactive are those of the source.
Tested on: MDA-MB-468 breast
Assay: NCI-60 one-dose screen, 48 h (100 = growth as untreated, 0 = no growth, -100 = all killed)
Settings: 10 µM unless noted

Compound	growth
CCCOC(=O)c1ccc2c(c1)[N+](=O)C(C(=O)c1ccccc1)=C(C(F)(F)F)[N+]2=O	-81.4% (active)
CC(=O)C1CCC(C)=CC1=O (configuration not stated)	116%
Clc1ccc(N2N=C(c3cccc(Nc4ccncc4)c3)CC2c2ccccc2)cc1 (configuration not stated)	74.1%
O=[N+]([O-])c1ccc(-c2noc(-c3cccs3)n2)cc1	56.6%
Cc1ccc2nc(Cl)cc(=O)n2c1	112%
CN(CC(=O)O)c1ccc(/C=C/c2ccnc3ccccc23)cc1	-0.654% (active)
C[C@@H]1O[C@@H](O[C@@H]2C[C@H](c3ccc4c(c3O)C(=O)C3=C(C4=O)[C@@]4(O)C(=O)C[C@](C)(O)C[C@@]4(O)C=C3)O[C@H](C)[C@H]2O)CC[C@@H]1O[C@H]1C[C@@H](O)[C@H](O)[C@@H](C)O1	106%
COc1ccc(C(=S)c2cc(OC)c(OC)c(OC)c2)cc1OC(=O)CCl	47.5%
Cc1cc2cn3c4cccnc4[nH]c(=O)c3c2cc1C	37.2%
CC(C)CC(NC(=O)OCC1c2ccccc2-c2ccccc21)C(=O)O (configuration not stated)	103%
O=C1C=CC[C@H](/C=C/c2ccccc2)O1	10.2%
COc1ccc(C(=O)N2N=C(c3ccc(F)cc3)CC2c2cn(-c3ccccc3)nc2-c2ccccc2)cc1 (configuration not stated)	60.8%
COc1cc(-c2nc(SCCC(C)C)nc(Nc3ccc(S(N)(=O)=O)cc3)c2C#N)cc(OC)c1OC	42.8%
COC(=O)C1(C)CCC[C@]2(C)[C@H]3C[C@H]4C(C(C)C)=C[C@]3(CC[C@@H]12)[C@H]1[C@@H]4[C@@H](OC(=O)c2ccco2)CC[C@@H]1OC(=O)c1ccco1 (some centres not stated)	102%
CC(=O)OC1CC2C(C)(C)CCC[C@]2(C)C2=C1C(O)=C(C(C)C)C(=O)C2=O (some centres not stated)	-49.5% (active)
Nc1ccc(-c2cc3c(NCc4ccccc4)ncnc3s2)cc1	4.36% (active)
Nc1nc2c(c3cnccc13)C(c1cccc(Cl)c1)Cc1cnccc1-2 (configuration not stated)	-15.9% (active)
CCOC(=O)c1c(C)nc(C)c(C(=O)OCC)c1-c1cccnc1	94.8%
Cc1cc2ccccc2nc1-c1ccccc1F	105%

Compound	growth
Cc1ccc(NC(=O)NC(=O)CSc2nc3ccccc3nc2C)cc1	19.6%
CC1(C)CC(=O)c2c(nc3ccc(Cl)cc3c2-c2ccccc2)C1	92%
CCCCCCCC/C=C\CCCCCCCC(=O)OCCCCCC	95.8%
O=C(NC1CCCCC1)OCc1c(COC(=O)NC2CCCCC2)c(-c2ccc(Cl)c(Cl)c2)n2c1CCC2	-61.7% (active)
Cc1cccc2c(=O)c3c(sc12)c(NCCN)nc1ccccc13	-57.3% (active)
Cc1cc(N2CCOCC2)nc(N(CCCNc2ccnc3cc(Cl)ccc23)Cc2ccco2)n1	21.7%
CCOC(=O)C1=C(C)NC(C)=C(C(=O)OCC)C1	97.7% and 86.9%
COc1cc(/C=C/c2cc(/C=C/c3ccc(O)c(OC)c3)n(C(=O)Nc3ccc(C)cc3)n2)ccc1O	-29.1% (active)
N#Cc1nn(-c2cc(=O)[nH]c3ccc(Cl)cc23)c(N)c1C#N	110%
C=C1C(=O)O[C@H]2[C@H]1CC/C(COC(=O)CCC(=O)OC/C1=C/CC[C@@]3(C)O[C@H]3[C@H]3OC(=O)C(=C)[C@@H]3CC1)=C\CC[C@@]1(C)O[C@@H]21	-39% (active)
O=C(Nc1ccc(Cl)cc1F)c1cc(F)ccc1O	3.61% (active)
COc1ccc(Cc2cc(-c3ccccc3)nn(Cc3ccccc3)c2=O)cc1OC	42.9%
CC/C=C\C[C@H](O)C/C=C1/C(=O)C(Cl)=C[C@@H]1C/C=C\CCCC(=O)O	41.1%
COc1ccc(OC)c(C(=O)/C=C/c2cc3c(c(OC)c2OC)OCO3)c1	33.5%
CCOC(=O)C1(CC(C)C)CCOC1=O (configuration not stated)	99.7%
CCC1(CC)NC(=O)c2c(c3ccc(Cl)c(Cl)c3n2C)C1C#N (configuration not stated)	106%
COc1ccc(CC(=O)Nc2nn3c(-c4cc(C(F)(F)F)cc(C(F)(F)F)c4)nnc3s2)cc1	48.4%
O=C(Nc1ccc(-n2cc(-c3ccncc3)c(-c3ccc(Cl)c(O)c3)n2)cc1)c1cc(Cl)cc(Cl)c1	57.6%

From PubChem BioAssay (NCI)
